# Laboratory results taken from PubChem BioAssay AID1159580 (chemical genetic matrix, 2015).
# Screen size: about 5,500 compounds; about 2,000 (36%) were called active. Another 18% or so got no clear call; they are omitted. This is one part of the list. Unmarked numbers belong to inactive results. No stated cut-off is given here; in the data, active means normalized growth mostly below about 0.91 (no sharp cut-off); inconclusive means no clear call, values can overlap the other calls; inactive means mostly above about 0.92.
# Assay: chemical genetic growth profiling, strain panel (AID 1159580);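 further: tested at 20 µM; growth read once vehicle control cultures reached saturation at 30 °C; 1 = growth at the plate median or of vehicle wells; lower values mean less growth of the strain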
# Conditions: S. cerevisiae deletion strains, growth OD
# [1] = locus YDL101C, strain DUN1, active compounds read low
# [2] = locus YHR030C, strain SLT2, active compounds read low
# [3] = locus YJL095W, strain BCK1, active compounds read low
# [4] = locus YOR061W, strain CKA2, active compounds read low
smiles,measurement,setting,value
CCC(CCC(C)C1CCC2C3CC=C4C[C@@H](OC(C)=O)CC[C@]4(C)C3CC[C@]12C)C(C)C (some centres undefined),normalized growth,"locus YBR021W, strain FUR4, active compounds read low",0.996
same,normalized growth,"locus YBR229C, strain ROT2, active compounds read low",0.99
same,normalized growth,"locus YCL029C, strain bik1, active compounds read low",0.996
same,normalized growth,"locus YDL035C, strain GPR1, active compounds read low",1.04
same,normalized growth,"locus YDL074C, strain BRE1, active compounds read low",1.07
same,normalized growth,[1],0.979
same,normalized growth,"locus YDL134C, strain PPH21, active compounds read low",1.01
same,normalized growth,"locus YDL185W, strain tfp1, active compounds read low",0.974
same,normalized growth,"locus YDL192W, strain arf1, active compounds read low",1
same,normalized growth,"locus YDR101C, strain arx1, active compounds read low",1.02
same,normalized growth,"locus YDR162C, strain NBP2, active compounds read low",1
same,normalized growth,"locus YDR318W, strain mcm21, active compounds read low",0.976
same,normalized growth,"locus YDR388W, active compounds read low",0.963
same,normalized growth,"locus YDR502C, strain sam2, active compounds read low",0.968
same,normalized growth,"locus YEL061C, strain CIN8, active compounds read low",1
same,normalized growth,"locus YER110C, active compounds read low",0.968
same,normalized growth,"locus YER155C, strain BEM2, active compounds read low",0.981
same,normalized growth,"locus YER167W, strain BCK2, active compounds read low",1.01
same,normalized growth,"locus YGL078C, strain dbp3, active compounds read low",0.964
same,normalized growth,"locus YGL086W, strain mad1, active compounds read low",0.992
same,normalized growth,"locus YGL248W, strain PDE1, active compounds read low",0.982
same,normalized growth,"locus YGR078C, strain PAC10, active compounds read low",0.989
same,normalized growth,"locus YGR135W, strain pre9, active compounds read low",0.945
same,normalized growth,"locus YGR252W, strain gcn5, active compounds read low",0.941
same,normalized growth,[2],0.991
same,normalized growth,"locus YHR079C, strain IRE1 (second series), active compounds read low",0.977
same,normalized growth,"locus YHR094C, strain hxt1, active compounds read low",0.976
same,normalized growth,"locus YHR129C, strain ARP1, active compounds read low",0.998
same,normalized growth,"locus YHR200W, strain rpn10, active compounds read low",0.975
same,normalized growth,"locus YIL066C, strain RNR3, active compounds read low",1.02
same,normalized growth,"locus YIL073C, strain SPO22, active compounds read low",1.01
same,normalized growth,"locus YIL125W, strain kgd1, active compounds read low",0.987
same,normalized growth,"locus YIR030C, strain dcg1, active compounds read low",0.968
same,normalized growth,[3],0.991
same,normalized growth,"locus YJL134W, strain LCB3, active compounds read low",0.991
same,normalized growth,"locus YJL168C, strain set2, active compounds read low",0.96
same,normalized growth,"locus YJL187C, strain SWE1 (second series), active compounds read low",0.979
same,normalized growth,"locus YJR043C, strain POL32, active compounds read low",1.05
same,normalized growth,"locus YKL009W, strain mrt4, active compounds read low",1.03
same,normalized growth,"locus YKL068W, active compounds read low",0.987
same,normalized growth,"locus YKL085W, strain MDH1 (second series), active compounds read low",0.989
same,normalized growth,"locus YKL085W, strain MDH1, active compounds read low",0.989
same,normalized growth,"locus YKL190W, strain CNB1, active compounds read low",1
same,normalized growth,"locus YKR001C, strain vps1, active compounds read low",0.995
same,normalized growth,"locus YLR039C, strain RIC1, active compounds read low",1.07
same,normalized growth,"locus YLR058C, strain SHM2, active compounds read low",1
same,normalized growth,"locus YLR102C, strain apc9, active compounds read low",0.978
same,normalized growth,"locus YLR262C, strain YPT6, active compounds read low",1.08
same,normalized growth,"locus YLR268W, strain sec22, active compounds read low",1.02
same,normalized growth,"locus YLR330W, strain CHS5, active compounds read low",0.993
same,normalized growth,"locus YLR342W, strain FKS1 (second series), active compounds read low",1.09
same,normalized growth,"locus YLR371W, strain rom2, active compounds read low",0.993
same,normalized growth,"locus YLR418C, strain cdc73, active compounds read low",0.959
same,normalized growth,"locus YML016C, strain PPZ1, active compounds read low",1.01
same,normalized growth,"locus YML032C, strain rad52, active compounds read low",1.01
same,normalized growth,"locus YML124C, strain tub3, active compounds read low",0.98
same,normalized growth,"locus YMR078C, strain ctf18, active compounds read low",0.962
same,normalized growth,"locus YMR223W, strain ubp8, active compounds read low",0.992
same,normalized growth,"locus YMR307W, strain GAS1, active compounds read low",1.06
same,normalized growth,"locus YNL067W, strain RPL9B, active compounds read low",0.974
same,normalized growth,"locus YNL128W, strain TEP1, active compounds read low",1.01
same,normalized growth,"locus YNL233W, strain BNI4, active compounds read low",0.98
same,normalized growth,"locus YNL250W, strain rad50, active compounds read low",0.947
same,normalized growth,"locus YNL271C, strain bni1, active compounds read low",0.957
same,normalized growth,"locus YNL298W, strain CLA4, active compounds read low",0.997
same,normalized growth,"locus YNL307C, strain MCK1, active compounds read low",0.975
same,normalized growth,"locus YNR052C, strain pop2, active compounds read low",0.961
same,normalized growth,"locus YOL006C, strain TOP1, active compounds read low",1.2
same,normalized growth,"locus YOL012C, strain htz1",1.41
same,normalized growth,"locus YOL147C, strain pex11, active compounds read low",0.989
same,normalized growth,[4],1.01
same,normalized growth,"locus YOR069W, strain VPS5, active compounds read low",0.99
same,normalized growth,"locus YOR136W, strain idh2, active compounds read low",0.975
same,normalized growth,"locus YOR144C, strain elg1, active compounds read low",0.97
same,normalized growth,"locus YOR184W, strain ser1, active compounds read low",1.04
same,normalized growth,"locus YOR316C, strain cot1, active compounds read low",0.978
same,normalized growth,"locus YPL055C, strain LGE1, active compounds read low",1.03
same,normalized growth,"locus YPL241C, strain CIN2, active compounds read low",0.984
same,normalized growth,"locus YPR119W, strain clb2, active compounds read low",0.971
same,normalized growth,"locus YPR141C, strain kar3, active compounds read low",0.975
same,normalized growth,"locus YPR163C, strain tif3, active compounds read low",0.982
same,normalized growth,"locus YPR167C, strain met16, active compounds read low",0.967
same,normalized growth,"strain wtn01, active compounds read low",1.01
CC12CC[C@@H](O)CC1=CC[C@@H]1C2CCC2(C)C(=O)CC[C@@H]12 (some centres undefined),normalized growth,"locus YAR019C, strain CDC15, active compounds read low",1.01
same,normalized growth,"locus YBL105C, strain PKC1, active compounds read low",1.01
same,normalized growth,"locus YBR135W, strain CKS1, active compounds read low",1.02
same,normalized growth,"locus YBR136W, strain MEC1, active compounds read low",1.01
same,normalized growth,"locus YBR160W, strain CDC28, active compounds read low",1.02
same,normalized growth,"locus YDL017W, strain CDC7, active compounds read low",1.02
same,normalized growth,"locus YDL028C, strain MPS1, active compounds read low",1.02
same,normalized growth,[1],1
same,normalized growth,"locus YDL108W, strain KIN28, active compounds read low",1.01
same,normalized growth,"locus YDL132W, strain cdc53, active compounds read low",1.02
same,normalized growth,"locus YDL214C, strain PRR2, active compounds read low",0.915
same,normalized growth,"locus YDR052C, strain DBF4, active compounds read low",1.01
same,normalized growth,"locus YDR054C, strain cdc34, active compounds read low",1.01
same,normalized growth,"locus YDR226W, strain ADK1, active compounds read low",1.01
same,normalized growth,"locus YDR477W, strain SNF1, active compounds read low",0.909
same,normalized growth,"locus YER123W, strain YCK3, active compounds read low",0.822
same,normalized growth,"locus YER133W, strain GLC7, active compounds read low",0.915
same,normalized growth,"locus YFL009W, strain cdc4, active compounds read low",1.02
same,normalized growth,"locus YFL029C, strain CAK1, active compounds read low",1.01
same,normalized growth,"locus YFR003C, strain YPI1, active compounds read low",1.01
same,normalized growth,"locus YFR019W, strain FAB1, active compounds read low",0.801
same,normalized growth,"locus YFR028C, strain CDC14, active compounds read low",1.01
same,normalized growth,"locus YGR040W, strain KSS1, active compounds read low",0.889
same,normalized growth,"locus YGR052W, strain FMP48, active compounds read low",0.924
same,normalized growth,"locus YGR092W, strain DBF2, active compounds read low",0.695
same,normalized growth,[2],0.787 (active)
same,normalized growth,"locus YHR079C, strain IRE1, active compounds read low",0.96
same,normalized growth,"locus YHR082C, strain KSP1, active compounds read low",0.95
same,normalized growth,"locus YHR205W, strain SCH9, active compounds read low",0.852
same,normalized growth,"locus YIL147C, strain SLN1, active compounds read low",1.01
same,normalized growth,[3],0.815
same,normalized growth,"locus YJL128C, strain PBS2, active compounds read low",0.973
same,normalized growth,"locus YJL157C, strain FAR1, active compounds read low",0.893
same,normalized growth,"locus YJR016C, strain ILV3, active compounds read low",1.02
same,normalized growth,"locus YJR066W, strain TOR1 (second series), active compounds read low",0.848
same,normalized growth,"locus YJR066W, strain TOR1, active compounds read low",0.901
same,normalized growth,"locus YKL048C, strain ELM1, active compounds read low",0.957
same,normalized growth,"locus YKL067W, strain YNK1, active compounds read low",0.924
same,normalized growth,"locus YKL101W, strain HSL1, active compounds read low",0.913
same,normalized growth,"locus YKL193C, strain SDS22, active compounds read low",1.01
same,normalized growth,"locus YKL203C, strain TOR2, active compounds read low",0.92
same,normalized growth,"locus YLR113W, strain HOG1, active compounds read low",0.996
same,normalized growth,"locus YLR133W, strain CKI1, active compounds read low",0.904
same,normalized growth,"locus YLR403W, strain SFP1, active compounds read low",0.801
same,normalized growth,"locus YML070W, strain DAK1, active compounds read low",0.903
same,normalized growth,"locus YMR001C, strain CDC5, active compounds read low",1
same,normalized growth,"locus YMR205C, strain PFK2 (second series), active compounds read low",0.916
same,normalized growth,"locus YMR277W, strain FCP1, active compounds read low",1.01
same,normalized growth,"locus YNL006W, strain LST8, active compounds read low",1.02
same,normalized growth,"locus YNL020C, strain ARK1, active compounds read low",0.908
same,normalized growth,"locus YNL161W, strain CBK1, active compounds read low",1.02
same,normalized growth,"locus YNL183C, strain NPR1, active compounds read low",0.95
same,normalized growth,"locus YNL207W, strain RIO2, active compounds read low",1.01
same,normalized growth,"locus YNL222W, strain SSU72, active compounds read low",1.02
same,normalized growth,"locus YNL307C, strain MCK1 (second series), active compounds read low",0.787
same,normalized growth,"locus YOL078W, strain AVO1, active compounds read low",1
same,normalized growth,"locus YOL136C, strain PFK27, active compounds read low",0.838
same,normalized growth,[4],0.861
same,normalized growth,"locus YOR119C, strain RIO1, active compounds read low",0.938
same,normalized growth,"locus YOR231W, strain MKK1, active compounds read low",0.912
same,normalized growth,"locus YOR329C, strain SCD5, active compounds read low",1.02
same,normalized growth,"locus YPL031C, strain PHO85, active compounds read low",0.899
same,normalized growth,"locus YPL153C, strain RAD53, active compounds read low",0.921
same,normalized growth,"locus YPL204W, strain HRR25, active compounds read low",0.853
same,normalized growth,"locus YPL209C, strain IPL1, active compounds read low",1.02
same,normalized growth,"locus YPL256C, strain CLN2, active compounds read low",1.07
same,normalized growth,"locus YPR025C, strain CCL1, active compounds read low",1.02
same,normalized growth,"locus YPR106W, strain ISR1, active compounds read low",0.998
same,normalized growth,"locus YPR111W, strain DBF20, active compounds read low",1
same,normalized growth,"strain NNK1, active compounds read low",1
same,normalized growth,"strain TSCII, active compounds read low",1.01
